According to publication PMC5540273 (PLoS ONE, 2017):

tested on: T1, PCTK2; conditions: concentration: 1 μM, replicates: in singlicate; n = 1
T1 construct: gene CDK17
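Note: KINOMEscan kinase panel screen.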

| SMILES | %Inh |
| --- | --- |
| O=C(Nc1cccc(-c2nn3ccccc3c2-c2ccnc(Nc3cccc(C(F)(F)F)c3)n2)c1)c1c(F)cccc1F [GSK292658] | 0% |
| O=C(NC1CCN(c2ccnc(Nc3ccc(F)cc3)n2)C1)c1cc2ccccc2s1 (stereo not drawn) [GSK1379716] | 11% |
| COc1cc(Nc2nccc(-c3c(-c4cccc(NC(=O)c5c(F)cccc5F)c4)nn4ncccc34)n2)cc(OC)c1OC [GSK327238] | 0% |
| COc1cccc(-c2ccc3c(NC(=O)C4CC4)n[nH]c3n2)c1 [SB-710903] | 19% |
| Cn1cc(-c2ccc3c(c2)CCN3C(=O)Cc2cccc(Cl)c2)c2c(N)ncnc21 [GSK2606590] | 0% |

tested on: T2, PCTK3; conditions: concentration: 1 μM, replicates: in singlicate; n = 1
T2 construct: gene CDK18

| SMILES | %Inh |
| --- | --- |
| FC(F)(F)c1ccc(/C=C/c2cncnc2Nc2ccc3[nH]c(Cc4ccccc4)nc3c2)cc1 [GW709199] | 4% |
| COc1ccc(Nc2nccc(NCCNC(=O)c3cc4ccccc4s3)n2)cc1 [GSK1379896] | 0% |
| Cl.Cl.NCC(NCc1ccc(-c2ccnc3[nH]ccc23)s1)c1ccccc1 (stereo not drawn) [GSK1321565] | 0% |
| O=C(Nc1cccc(-c2nn3ncccc3c2-c2ccnc(Nc3ccccc3)n2)c1)c1c(F)cccc1F [GSK198271] | 17% |
| Cn1cc(-c2ccc3c(c2)CCN3C(=O)Cc2cccc(F)c2)c2c(N)ncnc21 [GSK2603358] | 17% |
| Nc1ncc(-c2cccnc2)c2scc(-c3ccc4c(c3)CCN4C(=O)Cc3ccccc3)c12 [GSK683281] | 18% |
| COC(=O)Nc1nc2cc(Oc3ccc(NC(=O)Nc4cc(C(F)(F)F)ccc4F)cn3)ccc2[nH]1.Cl.Cl [GW681170] | 16% |
